# Test results from PubChem BioAssay (NCATS).
# Several values for one entry are separate records, joined by “and”; a condition that tells them apart may be missing. Identical values can stand only once. Inconclusive results are not listed. A number with no mark means an inactive call. Activity calls are given as the source filed them. Calls come from the whole dose curve; as a rule, active = well fitted activation curve with a large enough effect; inconclusive = small, poorly fitted or top-dose-only effect; inactive = flat fitted curve, though single readings scatter.
# Assay: Cellular Toxicity (caspase-3) Hek293 (AID 664);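 note: cells exposed to compound for 16 h at 37 °C before readout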
# Settings: HEK293 caspase-3 activation, DMSO = 0%, 100 µM tamoxifen = 100%; at 92.2 µM (top of the series)
# Source text: NIH Chemical Genomics Center [NCGC]
# NIH Molecular Libraries Screening Centers Network [MLSCN]
# National Institutes of Environmental Health Sciences [NIEHS]
# National Toxicology Program [NTP]
# We have developed a 1536-well cell-based assay for quantitative high throughput screening (qHTS) against a number of cell lines to determine in vitro caspase 3/7 of small molecules. This particular assay uses the Hek 293 cell line which is derived from human embryonic kidney cells.
# NCGC Assay Protocol Summary:
# The Caspase-Glo 3/7 assay (Promega) is a homogeneous method to measure caspase-3 and caspase-7 activities in cultured cells. The quantitation of caspase 3/7 activity is based on the cleavage of a peptide-aminoluciferin substrate. After caspase cleaves the substrate the free aminoluciferin is liberated and serves as the substrate of luciferase, which generates the light. The luminescent signal is proportional to amount of caspase 3/7 activity present.
# Using the Caspase-Glo 3/7 assay, the amount of caspase 3/7 activity was measured in the Hek 293 cell line with complete culture medium following compound treatment for 16 hours. The assay was performed in opaque white 1536-well plates. In the screen, tamoxifen and doxorubicin were used as positive controls. Library compounds were measured for their ability to cause the activation of caspase 3/7 in the cell line, as reflected by an increase in luminescence signal, in a concentration-dependent manner. Data were normalized to the controls for basal activity (DMSO only) and 100% stimulation (100 uM tamoxifen). AC50 values were determined from concentration-response data modeled with the standard Hill equation.
# qHTS protocol for caspase 3/7 assay in Hek 293 cells
# [Step] [Parameter] [Value] [Description]
# 2. Time; 5 hr; 37 °C incubation
# 4. Controls; 23 nL; Tamoxifen 0.23 uM to 100 uM & Doxorubicin 7.0 pM to 100 uM
# 5. Time; 16 hr; 37 °C incubation
# 6. Reagent; 5 uL; Caspase-Glo 3/7 reagent
# 7. Time; 20 min; Room Temperature
# 8. Detection; Luminescence; Viewlux plate reader
# Keywords: caspase 3/7, apoptosis, Hek 293 cell line, luminescence, NTPHTS, NTPHTS_NCGC, NIEHS, EPA, DSSTox, MLSMR, MLSCN, NIH Roadmap, qHTS, NCGC
row,SMILES,caspase-3 activation
1,O=[N+]([O-])c1cc([N+](=O)[O-])c2ccc(S(=O)(=O)O)cc2c1O,1.41%
2,Cc1cc(O)c(C(C)(C)C)cc1Sc1cc(C(C)(C)C)c(O)cc1C,230% (active)
3,C=CC(=O)OCC(CO)(COC(=O)C=C)COC(=O)C=C,-6.03%
4,C=CC(=O)OCCOCCOC(=O)C=C,5.92%
5,CNc1ccc(O)cc1,-11.1%
6,Cc1cc(Nc2ccc(O)cc2)ccc1N,-8.9%
7,O=C1OC(O)C(C(Cl)Cl)=C1Cl (stereo unspecified),0.823%
8,CO[C@H]1/C=C/O[C@@]2(C)Oc3c(C)c(O)c4c(O)c(c5c(c4c3C2=O)NC2(CCN(CC(C)C)CC2)N=5)=NC(=O)/C(C)=C\C=C\[C@H](C)[C@H](O)[C@@H](C)[C@@H](O)[C@@H](C)[C@H](OC(C)=O)[C@@H]1C,-2.49%
9,Cc1ccc(S(=O)(=O)Oc2ccc(N=Nc3ccc(-c4ccc(N=Nc5c(O)ccc6cc(S(=O)(=O)O)cc(S(=O)(=O)O)c56)c(C)c4)cc3C)cc2)cc1,-1.72%
10,ClC1=C(Cl)C(Cl)(Cl)C(Cl)=C1Cl,131% (active)
11,O=C(/C=C/c1ccc(O)c(O)c1)OC1C[C@](O)(C(=O)O)C[C@@H](O)[C@H]1O (stereo partly specified),0.862% and -1.58%
12,O=C=Nc1ccc(Cc2ccc(N=C=O)cc2)cc1,-1.82%
13,c1cc(OCC2CO2)cc(OCC2CO2)c1 (stereo unspecified),8.84%
14,c1ccc2c(c1)-c1cccc3c1c-2cc1ccccc13,-2.54%
15,C=C(C)c1ccccc1,0.697%
16,CCC(C)Nc1ccc(NC(C)CC)cc1 (stereo unspecified),-12.1%
17,Oc1ccc2cc(SSc3ccc4cc(O)ccc4c3)ccc2c1,15.1%
18,O=Cc1ccc(Cl)c(Cl)c1,1.45%
19,Cc1cccc(O)c1C,0.349%
20,CCCCCC/C(C=O)=C\c1ccccc1,2.43%
21,c1ccc2c(c1)ccc1cc3c(ccc4ccccc43)cc12,-3.42%
22,O=C(OCC(COC(=O)c1ccccc1)(COC(=O)c1ccccc1)COC(=O)c1ccccc1)c1ccccc1,2.36%
23,O=C1OC2(c3cc(Br)c(O)c(Br)c3Oc3c2cc(Br)c(O)c3Br)c2c(Cl)c(Cl)c(Cl)c(Cl)c21,-0.811%
24,Nc1ccc2cc3ccccc3cc2c1,-0.457%
25,CN1[C@H]2CC(OC(=O)[C@H](CO)c3ccccc3)C[C@H]1[C@H]1O[C@H]12 (stereo partly specified),-1.68% and 4.08%
26,CN(C)c1ccc(C2(c3ccc(N(C)C)cc3)OC(=O)c3cc(N(C)C)ccc32)cc1,-1.05%
